Test results: PubChem BioAssay (Tox21)
“And” between values parts separate entries of the source, which are not always exact repeats. Equal values may be shown once. Records with an inconclusive call do not appear. Entries that show only a call come without a potency. A structure can be active in one record and inactive in another. The source made the active and inactive calls. Unless noted, calls follow the shape of the dose curve; as a rule, active = well fitted curve in the direction sought with a large enough effect in the repeat runs; inconclusive = weak or mixed curves; inactive = no such curve, though single readings can be large; an effect the other way counts as inactive or inconclusive.

Key:
[1] = qHTS assay to identify small molecule antagonists of the vitamin D receptor (VDR) signaling pathway - cell viability counter screen (AID 743225); also: nearly all actives have a fitted effect of over 50% in size; also: potency is read from the fitted curve at half-maximal effect
Procedure, shortened: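 Luminescent cell viability (CellTiter-Glo) in VDR-bla HEK 293T cells after 16 h compound exposure at 37C in the presence of 3 nM final 1-alpha,25-dihydroxy vitamin D3.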

[2] = qHTS assay to identify small molecule agonists of the endoplasmic reticulum stress response signaling pathway (AID 1159516; active = well fitted activation curve with a large enough effect in the signal ratio in the repeat runs, not every such curve was filed as active; the % refers to the signal ratio)
Procedure, shortened: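 Cells are seeded at 1,500 per well and incubated overnight. Compounds in DMSO are added for 5 hr at 37 C, then beta-lactamase FRET substrate for 2 hr at room temperature, and fluorescence at 460 and 530 nm is measured.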

[3] = qHTS assay to identify small molecule agonists of the endoplasmic reticulum stress response signaling pathway - cell viability counter screen (AID 1159517; calls by dose curve; also: nearly all actives have a fitted effect of over 50% in size; also: potency is read from the fitted curve at half-maximal effect)
Procedure, shortened: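 Cytotoxicity of test compounds toward ESRE-bla HeLa cells was assessed after 5 hr exposure. The luminescent CellTiter-Glo signal was measured 30 min after reagent addition.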

[4] = qHTS assay to identify small molecule antagonists of the retinoid-related orphan receptor gamma (ROR-gamma) signaling pathway - cell viability counter screen (AID 1159520); also: nearly all actives have a fitted effect of over 50% in size
Procedure, shortened: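 Tet-on ROR gamma CHO cells (1,000/well) were plated 4 hr, given compounds in DMSO for 2 hr at 37 C, then induced with 1 uM final doxycycline for 16 hr. Viability was read as ATP by CellTiter-Glo luminescence after 30 min.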

[5] = qHTS assay to identify small molecule agonists of the AP-1 signaling pathway - cell viability counter screen (AID 1159525; calls by dose curve; also: nearly all actives have a fitted effect of over 55% in size; also: potency is read from the fitted curve at half-maximal effect)
Procedure, shortened: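 Each titration point was normalised to DMSO and tetra n-octyl ammonium bromide controls. The read was Cell Titer Glo luminescence after 30 min at RT, following 5 h compound exposure of ME-180 AP-1-bla cells at 37 °C.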

[6] = qHTS assay to identify small molecule agonists of the AP-1 signaling pathway (AID 1159526; calls by dose curve)
[7] = biological target: Retinoic acid receptor RXR-alpha (Homo sapiens) (UniProt P19793); assay: qHTS assay to identify small molecule agonists of the RXR signaling pathway (AID 1159527; calls by dose curve; also: nearly all actives have a fitted effect of over 35% in size)
Sequence of Retinoic acid receptor RXR-alpha (Homo sapiens) (P19793 whole entry, looked up): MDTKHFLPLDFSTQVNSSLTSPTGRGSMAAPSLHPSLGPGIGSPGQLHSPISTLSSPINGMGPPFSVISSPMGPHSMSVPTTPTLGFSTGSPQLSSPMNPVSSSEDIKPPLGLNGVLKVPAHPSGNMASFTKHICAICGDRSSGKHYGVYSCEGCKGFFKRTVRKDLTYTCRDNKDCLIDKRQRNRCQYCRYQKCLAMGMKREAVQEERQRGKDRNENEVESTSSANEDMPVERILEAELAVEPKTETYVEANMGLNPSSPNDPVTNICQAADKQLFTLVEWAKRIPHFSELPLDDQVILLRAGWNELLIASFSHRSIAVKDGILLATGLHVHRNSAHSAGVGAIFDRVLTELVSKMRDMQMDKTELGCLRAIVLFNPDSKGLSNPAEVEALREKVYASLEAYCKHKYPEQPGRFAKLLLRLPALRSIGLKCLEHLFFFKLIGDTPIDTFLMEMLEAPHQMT
Procedure, shortened: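 Beta-lactamase reporter assay, agonist format. Engineered HEK 293T line, charcoal-stripped FBS at 2%, overnight (16 hr) exposure, fluorescence at 460 and 530 nm after 405 nm excitation.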

[8] = qHTS assay to identify small molecule agonists of the RXR signaling pathway - cell viability counter screen (AID 1159529); also: nearly all actives have a fitted effect of over 50% in size; also: potency is read from the fitted curve at half-maximal effect
Procedure, shortened: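 Same-well viability check after the LiveBLAzer FRET read: CellTiter-Glo added, luminescence measured after 30 min at room temperature. Reporter HEK 293T cells had been treated with compounds for 16 hr following a 5 hr preincubation.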

[9] = qHTS assay to identify small molecule antagonists of the retinoid acid receptor (RAR) signaling pathway - cell viability counter screen (AID 1159551); also: nearly all actives have a fitted effect of over 35% in size
Procedure, shortened: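 Cells (C3RL4) are plated, incubated overnight, dosed with compound in DMSO, then given retinol at 1 uM final. After 6 h at 37 C, CellTiter-Glo is added and luminescence read following 30 min at room temperature.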

[10] = qHTS assay to identify small molecule antagonists of the retinoic acid receptor (RAR) signaling pathway (AID 1159552; also: nearly all actives have a fitted effect of over 50% in size; also: potency is read from the fitted curve at half-maximal effect)
Procedure, shortened: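 Readout: luciferase luminescence, 30 min post-reagent at RT. Setup: C3RL4 RARE reporter cells, compounds plus retinol 1 uM final, 6 hr incubation at 37 C and 5% CO2.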

[11] = qHTS assay to identify small molecule antagonists of the estrogen related receptor (ERR) signaling pathway from Tox21 library - cell viability counter screen (AID 1224834); also: nearly all actives have a fitted effect of over 30% in size; also: potency is read from the fitted curve at half-maximal effect
Procedure, shortened: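 ERR cells, 2,000/well; 6 h settle at 37 C/5% CO2; pin-tool compound transfer in DMSO; 17.5 h at 37 C; CellTiter-Fluor, 30 min; fluorescence intensity.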

[12] = biological target: Nuclear receptor ROR-gamma (Homo sapiens) (UniProt P51449); assay: qHTS assay to identify small molecule antagonists of the retinoid-related orphan receptor gamma (ROR-gamma) signaling pathway (AID 1159521; also: nearly all actives have a fitted effect of over 50% in size; also: potency is read from the fitted curve at half-maximal effect)
Procedure, shortened: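 CHO cells expressing RORγ under a TET-on promoter, luciferase under RORE control. Dox 1 uM final, 16 h; compounds added 2 h prior. Luminescence decrease measured.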

[13] = qHTS assay to identify small molecule agonists of the vitamin D receptor (VDR) signaling pathway - cell viability counter screen (AID 743224); also: nearly all actives have a fitted effect of over 50% in size; also: potency is read from the fitted curve at half-maximal effect
Procedure, shortened: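 Cells: VDR-bla, 2,000/well, settled 4 h. Treatment: compounds in DMSO, 16 h, 37C/5% CO2. Readout: CellTiter-Glo luminescence after 30 min RT.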

[14] = qHTS assay to identify small molecule agonists of the retinoic acid receptor (RAR) signaling pathway (AID 1159553)
Procedure, shortened: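 Seed C3RL4 reporter cells at 1,000 per well and incubate overnight at 37 C. Add compounds in DMSO, incubate 6 hr. Add luciferase reagent, wait 30 min at room temperature, read luminescence.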

[15] = qHTS assay to identify small molecule antagonists of the estrogen related receptor (ERR) signaling pathway - cell viability counter screen (AID 1224818); also: series mostly up to about 46 µM
Procedure, shortened: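 ERR cells, 2,000/well; 6 h settle at 37 C/5% CO2; compound pin transfer (DMSO); 17.5 h at 37 C; CellTiter-Fluor, 30 min, fluorescence read.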

[16] = qHTS assay to identify small molecule agonists of the estrogen related receptor (ERR) signaling pathway (AID 1224820)
Procedure, shortened: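 Following a 6 h settling period, 2,000 ERR cells per well receive DMSO-dissolved compounds by pin tool and incubate 18 h at 37 C; agonist activity is scored from One-Glo luminescence read 30 min post-addition.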

[17] = qHTS assay to identify small molecule antagonists of the estrogen related receptor signaling pathway with the pleiotropic PPARgamma coactivator (PGC) cell viability counter screen (AID 1224822;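 also: series mostly up to about 46 µM; viability read after 17.5 h compound exposure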)
Procedure, shortened: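 Multiplexed viability counter screen run in PGC/ERR cells treated with compounds for 17.5 h at 37 C; live-cell protease signal measured by CellTiter-Fluor fluorescence.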

Structure (SMILES)	Potency [1]	Potency [2]	Potency [3]	Potency [4]	Potency [5]	Potency [6]	Potency [7]	Potency [8]	Potency [9]	Potency [10]	Potency [11]	Potency [12]	Potency [13]	Potency [14]	Potency [15]	outcome [16]	Potency [17]
CCNc1nc(NC(C)CC)nc(OC)n1 (stereo not drawn)	inactive	inactive	inactive	inactive	inactive	inactive	inactive	inactive	inactive	inactive	inactive						
COC(=O)CC(C)CCC=C(C)C (stereo not drawn)	inactive	inactive	inactive	inactive	inactive			inactive	inactive	inactive	inactive	inactive					
CCOC(=O)N1CCC(=C2c3ccc(Cl)cc3CCc3cccnc32)CC1	38.9 µM (active) and inactive	inactive	inactive		inactive		inactive	54.9 µM (active) and inactive	inactive	inactive	24.3 µM (active) and 29.8 µM (active)	6.86 µM (active) and 21.1 µM (active)	54.9 µM (active) and inactive	inactive	inactive	inactive	inactive
COc1cccc(CCc2ccccc2OCC(CN(C)C)OC(=O)CCC(=O)O)c1 (stereo not drawn)	inactive	inactive	inactive	inactive	inactive	inactive		inactive				7.5 µM (active)	inactive				
Cc1cccc(C)c1NC(=O)CN1CCN(CCCC(c2ccc(F)cc2)c2ccc(F)cc2)CC1	23.9 µM (active)	inactive	inactive					21.3 µM (active)		26.6 µM (active)	21.1 µM (active)	21.1 µM (active)	29.8 µM (active)				
C=CC(C)(CCC=C(C)C)OC(=O)/C=C/c1ccccc1 (stereo not drawn)		inactive	inactive	inactive	inactive				inactive	inactive	inactive	inactive					
CCN(CC)CCSC(=O)C(c1ccccc1)c1ccccc1	inactive	inactive	inactive	inactive	inactive			inactive	inactive	26.6 µM (active)	inactive	inactive	inactive	inactive			
Cc1ccc(CCn2c3c(c4cc(Cl)ccc42)CN(C)CC3)cn1	inactive	inactive	inactive	inactive	inactive	inactive		16.9 µM (active)	inactive	inactive		inactive	inactive	inactive			
CC(=O)Oc1ccc(C2(c3ccc(OC(C)=O)cc3)C(=O)Nc3ccccc32)cc1	inactive	inactive	inactive	inactive			inactive	inactive	inactive		inactive	inactive	inactive				
Cc1ccc2ccc3cccc4ccc1c2c34		inactive	inactive	inactive	inactive	inactive			inactive	inactive	inactive		inactive	inactive			
CCO[Si](CCCSSSSCCC[Si](OCC)(OCC)OCC)(OCC)OCC		inactive	inactive	inactive	24.6 µM (active)			21.9 µM (active)	inactive								
CCCCCCCC/C=C\CCCCCCCC(=O)N(C)CC(=O)O		inactive	54.9 µM (active)		30.9 µM (active)							inactive					
CNCC[C@H](Oc1cccc2ccccc12)c1cccs1	8.49 µM (active)	inactive	inactive	inactive	inactive			23.9 µM (active)	inactive	23.7 µM (active)			11.9 µM (active)				
CNC(=S)NN		inactive	inactive	inactive	inactive				inactive	43.3 µM (active)	15.4 µM (active)	27.3 µM (active)	5.49 µM (active)				
O=C1OC(OC(=O)c2cccnc2Nc2cccc(C(F)(F)F)c2)c2ccccc21 (stereo not drawn)	inactive	inactive	inactive	inactive	inactive			inactive	inactive	inactive	inactive		inactive				
O=C1NCCN1CCN1CCC(c2cn(-c3ccc(F)cc3)c3ccc(Cl)cc23)CC1	16.9 µM (active)	inactive	inactive	inactive				21.3 µM (active)		26.6 µM (active)	26.6 µM (active)	26.6 µM (active)	11.9 µM (active)				
ClC/C=C\CCl	inactive	inactive	inactive	inactive	inactive	inactive		inactive	inactive	inactive	inactive			inactive			
Cc1c(C(=O)O)cccc1[N+](=O)[O-]	inactive	inactive	inactive	inactive	inactive				inactive	inactive	inactive						
O=C(O)CC(=O)O	inactive	inactive	inactive	inactive		inactive		inactive	inactive	inactive			inactive	inactive			
CCN(CC)CCCN(c1ccccc1)C1Cc2ccccc2C1		inactive	inactive	inactive	inactive				inactive						inactive		inactive
